Compound activity deposited in PubChem by several laboratories.
The list is not random: actives were taken first. Their share in the collection is about 1.8%.
KLF5 inhibitor = KLF5 expression inhibitors, primary screen, DLD-1 cells, luminescence; inhibition, % at 5 µM; AID 1700, 2009; DLD-1 KLF5 promoter-luciferase reporter; actives 0.23% (n = 290,000);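 active = inhibition above a per-plate limit of that plate's mean compound inhibition plus 3 SD, cut at about 60% in these data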;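 note: higher means less KLF5 promoter-driven luciferase light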
APP transl inh = inhibitors of APP translation via 5'UTR reporter, primary screen, APP 5'UTR luciferase, SH-SY5Y cells | inhibition, % at 2 µM | SH-SY5Y APP 5'UTR-luciferase reporter, luminescence | actives 0.82% (n = 190,000);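 active = inhibition above a set limit, derived from the sample mean plus 3 SD, cut at about 45% in these data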
IEC-6 tox = cytotoxicity in IEC-6 intestinal epithelial cells, primary screen, cytotoxicity control for KLF5 inhibitor project, cell-based, luminescence | IEC-6 cytotoxicity, luminescence viability | inhibition, % at 5 µM | actives 0.78% (n = 290,000)
Ba/F3 V617F tox = reduced viability of JAK2V617F-dependent Ba/F3 cells, primary screen, JAK2V617F inhibitor project, cell-based, Ba/F3 EpoR-JAK2V617F, luminescence | ATP luminescence | inhibition, % at 5.6 µM | actives 1.1% (n = 220,000);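 active = inhibition above the campaign mean plus 3 SD over all tested compounds, cut at about 24% in these data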;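 note: cytokine-independent growth of Ba/F3 cells driven by EpoR plus mutant JAK2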
BaF3 tox = parental Ba/F3 cell viability inhibition, counter-screen for JAK2V617F inhibitor project, murine pro-B, CellTiter-Glo luminescence; CellTiter-Glo ATP luminescence; inhibition, % at 5.6 µM; actives 1.1% (n = 220,000); AID 1486, 2009;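 active = inhibition above a per-campaign cutoff, the mean inhibition of all tested compounds plus 3 SD, cut at about 27% in these data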
IEC-6 cytotox cf = cytotoxic compounds in IEC-6 epithelial cells, confirmation, cytotoxicity control, cell-based, luminescence; shares compounds with IEC-6 tox; IEC-6 rat intestinal epithelial viability; inhibition, % at 5 µM; actives 63% (n = 1,900); AID 1907, 2009
Large screens that a line does not name were inactive (follow-up assays come after a bar, where shown). Cut-off read from the data, not from the text of the source, unless noted: active = inhibition above about 22%; inactive = the rest.

C=CCN(c1ccc(C(=O)NCCSc2ccccc2)cc1)S(C)(=O)=O	none (no result: APP transl inh, Ba/F3 V617F tox, BaF3 tox)
O=C(Nc1nc(-c2ccccn2)cs1)C1CCCC1	IEC-6 tox 25.1 | IEC-6 cytotox cf inactive
CN(C)CCNC(=O)c1cc2c(s1)-c1ccc(Cl)cc1SC2	IEC-6 tox 100.6 (no result: APP transl inh, Ba/F3 V617F tox, BaF3 tox) | IEC-6 cytotox cf 28.5
CCCN(CCC)c1nc(-c2ccccn2)nc2ccccc12	IEC-6 tox 93 (no result: APP transl inh, Ba/F3 V617F tox, BaF3 tox) | IEC-6 cytotox cf 33
CCOC(=O)C1CCCN(C(=O)c2cccc([N+](=O)[O-])c2C)C1 (stereo unspecified)	none
Cn1c(SCC(=O)NNC(=O)c2ccc(Cl)cc2)nnc1-c1cccnc1	none
CN1CC(=O)N2C(c3cccc([N+](=O)[O-])c3)c3[nH]c4ccccc4c3C[C@H]2C1=O (stereo partly specified)	IEC-6 tox 34.1 (no result: APP transl inh, Ba/F3 V617F tox, BaF3 tox) | IEC-6 cytotox cf inactive
Nc1nc(SCCO)[nH]c(=O)c1NC(=O)c1ccc(Br)o1	none (no result: APP transl inh, Ba/F3 V617F tox, BaF3 tox)
CC(=O)NC1=NN(C(C)=O)C(C)(c2cccs2)S1 (stereo unspecified)	IEC-6 tox 56.5, Ba/F3 V617F tox 62.1, BaF3 tox 61.6 | IEC-6 cytotox cf 38.0
COc1cc(C(=O)Nc2ccc(NC(=O)C3CC3)nc2)cc(OC)c1OC	IEC-6 tox 95 | IEC-6 cytotox cf inactive
Cc1c(N/N=C(\C#N)C(=O)c2ccccc2)c(=O)n(-c2ccccc2)n1C	APP transl inh 76.9, IEC-6 tox 38.7 | IEC-6 cytotox cf 44.5
Cc1ccc(NC(=O)c2cc(S(=O)(=O)N3CCOCC3)cs2)cc1	IEC-6 tox 96.9 (no result: APP transl inh, Ba/F3 V617F tox, BaF3 tox) | IEC-6 cytotox cf inactive
O=[N+]([O-])c1cc(Cl)ccc1Sc1cccc2cccnc12	none
COc1cccc(/C=N/NC(=O)c2cc3c(OC)c(OC)ccc3[nH]2)c1OC	APP transl inh 57, IEC-6 tox 55, Ba/F3 V617F tox 54, BaF3 tox 42 | IEC-6 cytotox cf 42
Cc1ccc(/C=N/NC(=O)c2cc(-c3ccncc3)nc3ccccc23)o1	IEC-6 tox 65 (no result: APP transl inh, Ba/F3 V617F tox, BaF3 tox) | IEC-6 cytotox cf 45
CCCn1nnc(NC(=S)NC(=O)CC)n1	none
CC1=C(C(=O)OCc2ccc3c(c2)OCO3)C(c2ccc(Cl)cc2)NC(=O)N1 (stereo unspecified)	APP transl inh 78, IEC-6 tox 82, Ba/F3 V617F tox 74, BaF3 tox 76 | IEC-6 cytotox cf 72
COc1ccc(S(=O)(=O)N2N=C(C)Oc3ccccc3C2=O)cc1	APP transl inh 85.0, IEC-6 tox 67.5, Ba/F3 V617F tox 85.5, BaF3 tox 76.2 | IEC-6 cytotox cf 45.4
CCOc1ccc2c(c1)C(C)=CC(C)(C)N2S(=O)(=O)c1ccc(F)cc1	none (no result: APP transl inh, Ba/F3 V617F tox, BaF3 tox)
Cc1cccc(CS(=O)(=O)c2ncc(Cl)c(C(=O)Nc3c(C)cccc3C)n2)c1	IEC-6 tox 35 (no result: APP transl inh, Ba/F3 V617F tox, BaF3 tox) | IEC-6 cytotox cf inactive
COc1ccc2c(c1)C(C)=CC(C)(C)N2S(=O)(=O)c1ccc(Br)cc1	APP transl inh 93.1, IEC-6 tox 68.1, Ba/F3 V617F tox 73.7, BaF3 tox 69.4 | IEC-6 cytotox cf 57.0
CC1=Nc2ccccc2/C1=C/c1sc(=N)n(-c2nccs2)c1O	IEC-6 tox 27 | IEC-6 cytotox cf 41
Cc1ccccc1NC1=C/C(=N\S(=O)(=O)c2ccc(C(=O)O)cc2)c2ccccc2C1=O	none (no result: APP transl inh, Ba/F3 V617F tox, BaF3 tox)
CCOC(=O)N1CCN(CC(O)COc2ccc(C)cc2C(C)(C)C)CC1 (stereo unspecified)	none
Nc1nnc(-c2cccc([N+](=O)[O-])c2)o1	none (no result: APP transl inh)
CCOC(=O)c1c(C)[nH]c(C(=O)N/N=C/c2ccc(OC)c(OC)c2)c1C	IEC-6 tox 62 (no result: APP transl inh, Ba/F3 V617F tox, BaF3 tox) | IEC-6 cytotox cf 49
CN1CCN(C(=S)NC(=O)c2ccc(C(C)(C)C)cc2)CC1	none
COc1ccc(/C=N/NC(=O)c2cc3c(OC)ccc(OC)c3[nH]2)cc1O	IEC-6 tox 40 (no result: APP transl inh, Ba/F3 V617F tox, BaF3 tox) | IEC-6 cytotox cf inactive
CCCC(=O)OCC(=O)c1[nH]c(C)c(C(C)=O)c1C	none
NC1=C(Br)C(=O)c2ccccc2C1=O	IEC-6 tox 29 (no result: APP transl inh) | IEC-6 cytotox cf inactive
O=C(CCCOc1cccc(Br)c1)NCCOc1ccccc1	none (no result: APP transl inh, Ba/F3 V617F tox, BaF3 tox)
NC(=S)NNc1ccnc2cc(Cl)ccc12	none
N#CC(C#N)=C1C=CC=CN1/C(=C\c1ccco1)C(=O)c1ccccc1	APP transl inh 96.1, IEC-6 tox 73.6, Ba/F3 V617F tox 91.9, BaF3 tox 71.4 | IEC-6 cytotox cf inactive
O=C(COc1ccc(Cl)cc1)N1CCN(C(=O)c2ccccc2F)CC1	none (no result: APP transl inh, Ba/F3 V617F tox, BaF3 tox)
CCCN(CCC)C(=O)c1cn(C)c2ccc(S(=O)(=O)N3CCCC3)cc2c1=O	none (no result: APP transl inh, Ba/F3 V617F tox, BaF3 tox)
COc1cccc(NC(=O)CCc2c(C)nc3nc(CNC(=O)c4cccc(F)c4)nn3c2C)c1	none (no result: APP transl inh, Ba/F3 V617F tox, BaF3 tox)
O=C(Nc1ccc2c(c1)COC2=O)c1ccc(Cl)c(Cl)c1	none (no result: APP transl inh, Ba/F3 V617F tox, BaF3 tox)
COc1cc2cc(-c3ccc(O)cc3O)nc(C)c2cc1OC	IEC-6 tox 22.0 (no result: APP transl inh, Ba/F3 V617F tox, BaF3 tox) | IEC-6 cytotox cf inactive
C(=C\c1ccc2ccccc2n1)/c1ccccc1	none
C=CCN1C(=O)N/C(=C/c2ccc(N3CCOCC3)o2)C1=O	APP transl inh 88.5, IEC-6 tox 32.1, Ba/F3 V617F tox 95.1, BaF3 tox 78.3 | IEC-6 cytotox cf inactive
CCN(CC)c1ccc2cc(-c3nc4ccccc4n3C)c(=O)oc2c1	APP transl inh 87, IEC-6 tox 84, Ba/F3 V617F tox 69, BaF3 tox 77 | IEC-6 cytotox cf 66
Cn1c(=N)n(CC(=O)c2ccc(F)cc2)c2ccccc21	none (no result: APP transl inh, Ba/F3 V617F tox, BaF3 tox)
CCOC(=O)C1(Cc2cccc(OC)c2)CCCN(C(=O)c2cc(C)oc2C)C1 (stereo unspecified)	none (no result: APP transl inh, Ba/F3 V617F tox, BaF3 tox)
CC(C(=O)O)c1ccc(N2Cc3ccccc3C2=O)cc1 (stereo unspecified)	none
Cc1ccccc1CN(C)Cc1cc(=O)oc2c(C)c(C)ccc12	IEC-6 tox 28 (no result: APP transl inh, Ba/F3 V617F tox, BaF3 tox) | IEC-6 cytotox cf inactive
CC(/C=N/NC(=O)c1cc(-c2ccc(Cl)cc2)nc2ccccc12)=C\c1ccco1	none
Cc1ccc(CCNC(=O)Cc2ccc(NC3=NC4CS(=O)(=O)CC4S3)cc2)cc1 (stereo unspecified)	none (no result: APP transl inh, Ba/F3 V617F tox, BaF3 tox)
O=c1c2ccccc2[nH]c(=S)n1CCCN1CCN(c2ccccc2)CC1	IEC-6 tox 34 (no result: APP transl inh, Ba/F3 V617F tox, BaF3 tox) | IEC-6 cytotox cf inactive
CS(=O)(=O)c1ncc(Cl)c(C(=O)Nc2ccc(OC(F)F)cc2)n1	IEC-6 tox 99 (no result: APP transl inh, Ba/F3 V617F tox, BaF3 tox) | IEC-6 cytotox cf 29
CN1CCN(CC(=O)c2ccccc2F)CC1	none (no result: APP transl inh, Ba/F3 V617F tox, BaF3 tox)
COC(=O)COc1ccc(NC(=O)C(c2ccccc2)c2ccccc2)cc1	IEC-6 tox 25 (no result: APP transl inh, Ba/F3 V617F tox, BaF3 tox) | IEC-6 cytotox cf inactive
Cc1ccc(C(C(=O)NC2CCCC2)N(C(=O)CNC(=O)c2ccco2)c2ccccc2)o1 (stereo unspecified)	none (no result: APP transl inh, Ba/F3 V617F tox, BaF3 tox)
